A short description of experiment [1]: qHTS assay to identify small molecule agonists of the TGF-beta/Smad signaling pathway (AID 1346859; active means well fitted activation curve with a large enough effect in the signal ratio in the repeat runs, not every such curve was filed as active; the % refers to the signal ratio; further: series mostly up to about 77 µM). The essentials: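 Read-out: fluorescence at 460 and 530 nm (405 nm excitation) after a 2 hr room-temperature incubation with beta-lactamase FRET substrate. SBE-bla HEK 293T cells had been treated with test compounds for 5 hr at 37 C.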
The nature of experiment [2]: Human pregnane X receptor (PXR) small molecule agonists, qHTS cell viability counter screen (AID 1346977). Further: nearly all actives have a fitted effect of over 50% in size. The essentials:
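Fluorescence read-out (CellTiter-Fluor) of viability in PXR-Luc HepG2 cells, multiplexed with the luciferase agonist read. Compounds in DMSO added after 5hr plating; 24hr total exposure at 37C, 5% CO2.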

Experiment [3] in a line: Caspase-3/7 induction in HepG2 cells by small molecules, qHTS assay (AID 1346978). Further: nearly all actives have a fitted effect of over 15% in size. The essentials: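 Wild-type HepG2 cells (2,000/well) were settled 5 h at 37 C, 5% CO2, then exposed to compounds in DMSO for 17 h. Caspase-3/7 activity was read by luminescence 30 min after adding Caspase-Glo 3/7 reagent at room temperature.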
Experiment [4] is described as follows: Caspase-3/7 induction in CHO-K1 cells by small molecules, qHTS cell viability counter screen (AID 1346979). Further: nearly all actives have a fitted effect of over 35% in size. The essentials: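 CHO-K1 wt, 1,500 cells/well; 5hr pre-incubation 37C/5% CO2; compound pin transfer (DMSO); 16hr exposure; CellTiter-Fluor added, 1hr, fluorescence read.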
Experiment [5] in a line: Caspase-3/7 induction in CHO-K1 cells by small molecules, qHTS assay (AID 1346980). Further: nearly all actives have a fitted effect of over 15% in size. The essentials:
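Wild-type cells were seeded at 1,500 per well and settled 5 hr at 37 C, 5% CO2, then exposed to DMSO-dissolved compounds for 17 hr. Caspase-Glo 3/7 reagent was added, and luminescence was read after 30min at room temperature.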

Experiment [6] can be described thus: Caspase-3/7 induction in HepG2 cells by small molecules, qHTS cell viability counter screen (AID 1346981). Further: series mostly up to about 92 µM; nearly all actives have a fitted effect of over 30% in size. The essentials:
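Fluorescence read-out of live-cell protease activity (CellTiter-Fluor) after 1 hr with reagent. This was measured in the same wells as the caspase-3/7 luminescence, on HepG2 cells exposed to DMSO-dissolved compounds for 16 hr at 37 C.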

The target in experiment [7] is Cytochrome P450 2D6 (Homo sapiens) (UniProt P10635). In words: Cytochrome P450 Family 2 Subfamily D Member 6 (CYP2D6) small molecule antagonists: luciferase reporter qHTS assay (AID 1671196). Further: nearly all actives have a fitted effect of over 50% in size. Further: potency means the concentration at half of the fitted maximal effect. The essentials: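 Luminogenic proluciferin substrate, CYP2D6 enzyme; 10 min RT preincubation with compound, NADPH regeneration system added, 1 h RT. Stop/detection reagent, 20 min RT, luminescence read (RLU). Signal proportional to CYP activity.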

In experiment [8] the target is Cytochrome P450 2C19 (Homo sapiens) (UniProt P33261). In words: Cytochrome P450 Family 2 Subfamily C Member 19 (CYP2C19) small molecule antagonists: luciferase reporter qHTS assay (AID 1671197). Further: nearly all actives have a fitted effect of over 65% in size. Further: potency means the concentration at half of the fitted maximal effect. The essentials:
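CYP2C19 P450-Glo, 1536-well qHTS. Cpd + enzyme/proluciferin substrate 10 min RT; + NADPH regen, 37C 1 h; stop with luciferin detection reagent, 20 min RT, luminescence (RLU). Pos ctrl ketoconazole.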

In experiment [9] the target is Cytochrome P450 2C9 (Homo sapiens) (UniProt P11712). The experiment in a line: Cytochrome P450 Family 2 Subfamily C Member 9 (CYP2C9) small molecule antagonists: luciferase reporter qHTS assay (AID 1671198). Further: nearly all actives have a fitted effect of over 50% in size. Further: potency means the concentration at half of the fitted maximal effect. The essentials:
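CYP2C9 activity was measured with a P450-Glo proluciferin substrate. Enzyme–substrate mix was held with compound for 10 min at room temperature, then NADPH regeneration solution was added for 1 h at 37C. Luciferin product was read as luminescence.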

In experiment [10] the target is Cytochrome P450 1A2 (Homo sapiens) (UniProt P05177). The experiment in a line: Cytochrome P450 Family 1 Subfamily A Member 2 (CYP1A2) small molecule antagonists: luciferase reporter qHTS assay (AID 1671199). Further: nearly all actives have a fitted effect of over 50% in size. Further: potency means the concentration at half of the fitted maximal effect. The essentials: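 Luminescence readout (relative luminescence units) after luciferin detection reagent, 20 min RT. Preceded by 1 h room-temperature CYP1A2 reaction with NADPH regeneration solution following 10 min compound preincubation with enzyme and proluciferin substrate. Furafylline positive control.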

The target in experiment [11] is Voltage-gated inwardly rectifying potassium channel KCNH2 (Homo sapiens) (UniProt Q12809). The experiment in a line: Human Ether-a-go-go-Related Gene (hERG) channel small molecule antagonists: fluorescence cell-based qHTS assay (AID 1671200). The essentials:
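Read-out: thallium influx as a surrogate for potassium, tracked as fluorescence (480 nm ex/540 nm em) every second for 2 min after Stimulus Buffer addition in dye-loaded hERG-U2OS cells.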

Experiment [12] has as its target Nuclear receptor subfamily 1 group I member 2 (Rattus norvegicus) (UniProt Q9R1A7). In words: Rat pregnane X receptor (rPXR) activation by small molecules, qHTS assay (AID 1346983). Further: nearly all actives have a fitted effect of over 20% in size. The following applies: rPXR luciferase reporter cells, One-Glo luminescence, 24 h; max activation: hits give high values. The essentials: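 Cell-based rPXR luciferase reporter assay, 2,000 cells per well, rested 5hr at 37 C before compound addition in DMSO, then 24 hr at 37 C. One-Glo reagent was added and luminescence read after 30 min at room temperature.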

Experiment [13] addresses Nuclear receptor subfamily 1 group I member 2 (Homo sapiens) (UniProt O75469). In words: CYP3A4 induction through human pregnane X receptor (PXR) by small molecules, qHTS assay (AID 1346984). Further: nearly all actives have a fitted effect of over 40% in size. The essentials: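 HepG2-derived DPX-2 line carrying PXR plus a CYP3A4-promoter luciferase reporter; cells plated 5 hr, compound-exposed 24 hr at 37C. CYP3A4 activity probed with 3uM (final) Luciferin-IPA for 3hr, then luciferase read after One-Glo.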

For experiment [14] the target is unchanged. In words: Human pregnane X receptor (PXR) activation by small molecules, qHTS assay (AID 1346985). Further: nearly all actives have a fitted effect of over 40% in size. The essentials: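 DPX-2 cells (HepG2 co-transfected with a PXR response element and a CYP3A4-promoter luciferase construct) were seeded at 2,000 per well, rested 5 hr at 37C, then exposed to DMSO-dissolved compounds for 24 hr. Activation was read as luciferase luminescence.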

Experiment [15] shares this target. In words: Human pregnane X receptor (PXR) small molecule agonists, qHTS assay (AID 1346982). Further: nearly all actives have a fitted effect of over 35% in size. The essentials: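 HepG2 PXR-Luc reporter line, 5% charcoal-stripped FBS; 5 hr pre-incubation, compound (DMSO) 24 hr at 37 C/5% CO2; ONE-Glo 30 min RT; luminescence read-out.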
Experiment [16] addresses Cytochrome P450 3A4 (Homo sapiens) (UniProt P08684). In words: Cytochrome P450 Family 3 Subfamily A Member 4 (CYP3A4) small molecule antagonists: luciferase reporter qHTS assay (AID 1671201). Further: nearly all actives have a fitted effect of over 50% in size. Further: potency means the concentration at half of the fitted maximal effect. The essentials: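 Luminescent readout (RLU) proportional to CYP3A4 activity, from luciferin generated off a proluciferin substrate. Enzyme–substrate mix plus compound 10 min at room temp, NADPH regeneration 1 h, detection reagent 20 min.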

The target of experiment [17] is Thyrotropin-releasing hormone receptor (Homo sapiens) (UniProt P34981). In words: qHTS assay to identify small molecule antagonists of the thyrotropin-releasing hormone receptor (TRHR) signaling pathway (AID 1346877; active means well fitted inhibition curve with a large enough effect in the repeat runs, not every such curve was filed as active; further: series mostly up to about 51 µM). The essentials: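 HEK293/TRHR cells, 18 h, 37 °C; Ca2+ dye 2 h; cpd 5 min RT; TRH 1 nM final; fluorescence read 3 min, 1 s intervals; 15 concs, triplicate.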

The target is the same in experiment [18]. In words: qHTS assay to identify small molecule agonists of the thyrotropin-releasing hormone receptor (TRHR) signaling pathway (AID 1346891; calls by dose curve;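 further: HEK293 cells expressing TRHR with calcium dye readout; series mostly up to about 58 µM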). The essentials: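 HEK293/TRHR cells, 1500 per well, 18 h 37 °C; Ca dye 2 h 37 °C; pin-tool compound addition (agonist mode); kinetic fluorescence 3 min, 1 s reads; 15 concentrations, triplicate.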

Nine molecules from PubChem BioAssay (Tox21) can be followed below.

The structures appear in SMILES notation. Values without a mark were called inactive. Inconclusive results are not listed. The source made the active and inactive calls. Unless noted, the call rests on the fitted dose curve; in most records, active means well fitted curve in the direction sought with a large enough effect in the repeat runs; inconclusive means weak or mixed curves; inactive means no such curve, though single readings can be large; an effect the other way counts as inactive or inconclusive.
On the % scale 0 is the no-effect control and ±100 the full control effect.

Sequence of Nuclear receptor subfamily 1 group I member 2 (Homo sapiens) (O75469 whole entry, looked up): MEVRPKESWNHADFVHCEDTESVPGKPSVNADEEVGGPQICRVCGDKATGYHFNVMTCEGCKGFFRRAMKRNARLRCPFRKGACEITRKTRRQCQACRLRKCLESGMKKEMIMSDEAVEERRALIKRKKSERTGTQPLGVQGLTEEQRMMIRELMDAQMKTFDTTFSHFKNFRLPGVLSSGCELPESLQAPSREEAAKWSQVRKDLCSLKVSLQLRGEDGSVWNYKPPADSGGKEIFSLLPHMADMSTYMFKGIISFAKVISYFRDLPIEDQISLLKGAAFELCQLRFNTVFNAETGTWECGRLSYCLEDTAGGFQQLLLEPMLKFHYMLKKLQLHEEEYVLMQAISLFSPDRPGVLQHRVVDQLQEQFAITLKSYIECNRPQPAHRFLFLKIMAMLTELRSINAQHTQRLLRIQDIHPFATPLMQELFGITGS
Sequence of Cytochrome P450 2D6 (Homo sapiens) (P10635 whole entry, looked up): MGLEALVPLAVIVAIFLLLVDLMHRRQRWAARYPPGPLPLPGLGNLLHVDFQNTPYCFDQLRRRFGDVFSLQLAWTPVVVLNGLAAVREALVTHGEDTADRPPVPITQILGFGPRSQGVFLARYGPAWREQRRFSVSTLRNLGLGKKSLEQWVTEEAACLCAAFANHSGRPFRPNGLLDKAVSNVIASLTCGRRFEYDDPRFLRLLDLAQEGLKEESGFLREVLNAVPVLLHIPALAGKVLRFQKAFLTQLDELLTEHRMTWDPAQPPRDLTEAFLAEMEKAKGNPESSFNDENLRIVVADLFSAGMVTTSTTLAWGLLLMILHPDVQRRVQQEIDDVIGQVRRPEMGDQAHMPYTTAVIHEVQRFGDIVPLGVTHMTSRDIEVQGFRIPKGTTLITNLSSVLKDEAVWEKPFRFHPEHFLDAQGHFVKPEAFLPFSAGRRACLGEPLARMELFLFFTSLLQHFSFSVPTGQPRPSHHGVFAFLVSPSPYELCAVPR
Sequence of Cytochrome P450 2C19 (Homo sapiens) (P33261 whole entry, looked up): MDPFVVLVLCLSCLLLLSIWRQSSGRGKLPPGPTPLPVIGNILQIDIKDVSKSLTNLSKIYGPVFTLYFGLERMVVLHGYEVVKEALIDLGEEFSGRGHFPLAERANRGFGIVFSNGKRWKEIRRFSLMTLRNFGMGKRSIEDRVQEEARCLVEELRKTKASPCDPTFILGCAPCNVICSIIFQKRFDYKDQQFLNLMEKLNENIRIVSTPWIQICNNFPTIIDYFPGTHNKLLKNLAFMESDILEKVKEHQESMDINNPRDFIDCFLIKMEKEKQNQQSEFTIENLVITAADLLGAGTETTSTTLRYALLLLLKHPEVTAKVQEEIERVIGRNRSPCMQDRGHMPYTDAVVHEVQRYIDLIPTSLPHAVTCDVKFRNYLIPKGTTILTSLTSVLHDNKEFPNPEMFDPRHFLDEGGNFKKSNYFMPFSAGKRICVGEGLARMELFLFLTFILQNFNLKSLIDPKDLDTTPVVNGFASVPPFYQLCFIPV
Sequence of Cytochrome P450 1A2 (Homo sapiens) (P05177 whole entry, looked up): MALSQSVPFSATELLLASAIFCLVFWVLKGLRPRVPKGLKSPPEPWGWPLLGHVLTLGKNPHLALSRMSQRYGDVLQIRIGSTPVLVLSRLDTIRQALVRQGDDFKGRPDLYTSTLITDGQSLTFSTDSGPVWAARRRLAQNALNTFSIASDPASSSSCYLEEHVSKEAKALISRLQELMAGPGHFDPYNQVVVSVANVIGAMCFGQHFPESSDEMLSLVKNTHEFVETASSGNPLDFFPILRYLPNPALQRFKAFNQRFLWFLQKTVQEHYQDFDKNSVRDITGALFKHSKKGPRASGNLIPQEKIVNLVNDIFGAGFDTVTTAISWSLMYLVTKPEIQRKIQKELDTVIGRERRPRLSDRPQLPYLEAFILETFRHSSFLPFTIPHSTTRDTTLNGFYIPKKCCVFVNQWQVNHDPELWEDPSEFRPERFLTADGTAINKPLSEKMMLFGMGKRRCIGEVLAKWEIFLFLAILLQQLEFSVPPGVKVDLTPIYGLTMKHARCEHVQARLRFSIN
Sequence of Cytochrome P450 2C9 (Homo sapiens) (P11712 whole entry, looked up): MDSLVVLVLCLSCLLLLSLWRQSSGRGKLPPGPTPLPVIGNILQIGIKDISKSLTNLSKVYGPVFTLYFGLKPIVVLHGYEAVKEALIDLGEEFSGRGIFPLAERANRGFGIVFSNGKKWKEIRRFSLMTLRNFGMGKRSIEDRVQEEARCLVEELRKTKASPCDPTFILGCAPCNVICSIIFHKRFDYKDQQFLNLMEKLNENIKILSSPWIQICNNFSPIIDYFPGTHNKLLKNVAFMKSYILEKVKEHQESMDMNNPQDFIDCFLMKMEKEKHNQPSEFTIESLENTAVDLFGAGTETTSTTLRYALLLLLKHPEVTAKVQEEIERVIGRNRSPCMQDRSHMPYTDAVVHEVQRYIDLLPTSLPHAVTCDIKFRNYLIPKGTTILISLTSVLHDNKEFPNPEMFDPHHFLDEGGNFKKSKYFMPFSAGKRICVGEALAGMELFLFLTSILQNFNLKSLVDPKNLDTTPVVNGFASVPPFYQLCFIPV
Sequence of Cytochrome P450 3A4 (Homo sapiens) (P08684 whole entry, looked up): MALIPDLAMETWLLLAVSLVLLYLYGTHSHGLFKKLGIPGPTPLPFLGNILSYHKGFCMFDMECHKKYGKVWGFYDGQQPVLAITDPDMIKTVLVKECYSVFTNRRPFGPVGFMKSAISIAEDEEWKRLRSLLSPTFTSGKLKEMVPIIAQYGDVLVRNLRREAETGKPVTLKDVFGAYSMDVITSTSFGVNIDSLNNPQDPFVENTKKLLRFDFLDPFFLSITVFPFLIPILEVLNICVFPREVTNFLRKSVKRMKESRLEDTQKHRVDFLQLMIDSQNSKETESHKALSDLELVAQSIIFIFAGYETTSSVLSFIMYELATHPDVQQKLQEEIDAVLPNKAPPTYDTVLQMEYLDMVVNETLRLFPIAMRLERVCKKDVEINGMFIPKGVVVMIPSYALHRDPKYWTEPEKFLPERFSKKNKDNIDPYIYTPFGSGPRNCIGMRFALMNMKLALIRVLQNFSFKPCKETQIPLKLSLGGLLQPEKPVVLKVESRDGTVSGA
Sequence of Voltage-gated inwardly rectifying potassium channel KCNH2 (Homo sapiens) (Q12809 whole entry, looked up): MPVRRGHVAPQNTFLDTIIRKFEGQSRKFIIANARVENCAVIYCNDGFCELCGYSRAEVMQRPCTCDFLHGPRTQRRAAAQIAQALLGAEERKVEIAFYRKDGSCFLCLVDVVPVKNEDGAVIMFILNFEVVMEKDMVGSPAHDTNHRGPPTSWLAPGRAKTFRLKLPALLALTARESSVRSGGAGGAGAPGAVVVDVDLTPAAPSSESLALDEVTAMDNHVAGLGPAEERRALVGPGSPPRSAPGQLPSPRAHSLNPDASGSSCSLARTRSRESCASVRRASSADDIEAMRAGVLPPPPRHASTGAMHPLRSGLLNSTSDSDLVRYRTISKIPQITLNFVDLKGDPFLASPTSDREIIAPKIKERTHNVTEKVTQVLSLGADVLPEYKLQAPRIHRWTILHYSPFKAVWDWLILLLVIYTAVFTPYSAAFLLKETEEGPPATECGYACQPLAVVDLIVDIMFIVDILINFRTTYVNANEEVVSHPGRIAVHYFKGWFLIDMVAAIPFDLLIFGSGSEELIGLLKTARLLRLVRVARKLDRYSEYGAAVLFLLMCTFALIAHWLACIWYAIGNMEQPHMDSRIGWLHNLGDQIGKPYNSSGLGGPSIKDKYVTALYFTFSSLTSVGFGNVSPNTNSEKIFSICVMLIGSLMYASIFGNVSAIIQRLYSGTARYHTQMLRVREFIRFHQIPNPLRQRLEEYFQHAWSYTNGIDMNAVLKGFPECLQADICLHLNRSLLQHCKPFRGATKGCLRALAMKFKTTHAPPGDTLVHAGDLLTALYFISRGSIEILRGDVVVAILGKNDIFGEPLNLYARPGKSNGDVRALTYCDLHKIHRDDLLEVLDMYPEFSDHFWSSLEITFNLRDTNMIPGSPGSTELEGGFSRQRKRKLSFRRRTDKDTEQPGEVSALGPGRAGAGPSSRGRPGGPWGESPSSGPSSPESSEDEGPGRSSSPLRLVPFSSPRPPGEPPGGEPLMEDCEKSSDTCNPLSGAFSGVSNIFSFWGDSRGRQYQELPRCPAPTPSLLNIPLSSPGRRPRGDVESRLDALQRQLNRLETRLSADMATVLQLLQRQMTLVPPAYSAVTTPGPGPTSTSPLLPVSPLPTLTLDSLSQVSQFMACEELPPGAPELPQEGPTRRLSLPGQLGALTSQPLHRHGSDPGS
Sequence of Thyrotropin-releasing hormone receptor (Homo sapiens) (P34981 whole entry, looked up): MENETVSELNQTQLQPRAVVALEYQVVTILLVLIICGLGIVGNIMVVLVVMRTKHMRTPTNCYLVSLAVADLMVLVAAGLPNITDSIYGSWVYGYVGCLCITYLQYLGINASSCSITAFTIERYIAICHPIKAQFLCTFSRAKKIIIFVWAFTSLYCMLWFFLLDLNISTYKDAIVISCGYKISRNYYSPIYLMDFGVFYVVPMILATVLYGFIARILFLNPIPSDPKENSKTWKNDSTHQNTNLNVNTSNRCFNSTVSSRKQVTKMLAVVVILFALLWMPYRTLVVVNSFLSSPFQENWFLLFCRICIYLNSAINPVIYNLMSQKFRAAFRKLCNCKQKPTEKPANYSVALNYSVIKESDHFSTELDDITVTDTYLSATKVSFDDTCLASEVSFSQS
Sequence of Nuclear receptor subfamily 1 group I member 2 (Rattus norvegicus) (Q9R1A7 whole entry, looked up): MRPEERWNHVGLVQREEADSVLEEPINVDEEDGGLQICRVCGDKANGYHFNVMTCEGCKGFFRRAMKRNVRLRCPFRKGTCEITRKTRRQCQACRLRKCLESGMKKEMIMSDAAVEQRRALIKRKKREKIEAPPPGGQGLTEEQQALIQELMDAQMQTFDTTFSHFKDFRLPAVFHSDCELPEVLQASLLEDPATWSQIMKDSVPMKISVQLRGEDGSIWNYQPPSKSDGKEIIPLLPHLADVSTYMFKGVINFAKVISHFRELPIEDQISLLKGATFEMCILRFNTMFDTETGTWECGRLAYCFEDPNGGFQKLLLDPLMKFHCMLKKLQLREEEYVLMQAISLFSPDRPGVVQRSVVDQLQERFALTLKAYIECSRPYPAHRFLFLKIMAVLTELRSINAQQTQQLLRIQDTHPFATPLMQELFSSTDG

For `Cc1cc2c(cc1CC(=O)c1sccc1S(=O)(=O)Nc1onc(C)c1Cl)OCO2`, the outcome in experiment [1], in [2], in experiment [3], in experiment [5] and in experiment [6] was inactive. In addition, the Potency result in experiment [4] and in experiment [11] was “inactive” throughout. Moreover, the Potency was 2.45 µM (active) in experiment [7], 8.71 µM (active) in [8], 8.71 µM (active) in [9] and 3.23 µM (active) in experiment [10].

Regarding `CN1C(CCl)Nc2cc(Cl)c(S(N)(=O)=O)cc2S1(=O)=O` (stereo not given), the result in experiment [1], in experiment [2], in experiment [3], in [5], in experiment [6] and in experiment [13] was inactive. Further, the molecule was called inactive in [14]. The Potency result in experiment [4], in [7], in experiment [8], in experiment [9] and in experiment [11] was “inactive” in each case. In experiment [12], the max activation is -9.91%.

With `O=c1c(O)c(O)c1=O`, the molecule was classed as inactive in experiment [1], in [2], in [5] and in experiment [6]. Further, the Potency entry in experiment [4], in experiment [15], in experiment [7], in [8], in experiment [9] and in experiment [11] was “inactive” in each case. Besides, the Potency entry in experiment [16] was “inactive”.

Consider `COC(=O)c1ccc(C(=O)O)cc1`, for which the molecule was classed as inactive in [1], in experiment [2], in experiment [3], in experiment [5] and in experiment [6]. Also, the Potency entry in experiment [4], in experiment [15], in experiment [10], in [11] and in [16] was “inactive” in each case.

As to `CC(=O)c1ccc2ccc3ccccc3c2c1`, the outcome in experiment [1], in experiment [2], in [3], in experiment [5] and in experiment [6] was inactive. Besides, the Potency result in experiment [7] and in experiment [11] was “inactive” each time. The Potency in experiment [8] is 22.3 µM (active); in [9], 12.6 µM (active); in [16], 39.7 µM (active).

As for `CC(C)OCCO`, the molecule was classed as inactive in experiment [1], in experiment [2], in experiment [3], in experiment [5] and in experiment [6]. The Potency entry in experiment [4], in experiment [15], in experiment [7], in experiment [9], in experiment [10] and in experiment [11] was “inactive” in each case. The Potency entry in experiment [16] was “inactive”.

For the molecule `CC/C=C/CCCCCCCCCCOC(C)=O`, the result in experiment [1], in [2], in experiment [3], in experiment [5] and in experiment [6] was inactive. Also, the Potency entry in experiment [4], in experiment [15], in [7], in experiment [9], in [11] and in experiment [16] was “inactive” throughout.

Turning to `Cc1cccc(N)n1`, the result in [1], in [2], in [3], in [5] and in experiment [6] was inactive. Besides, the Potency entry in experiment [15] is “inactive”.

In the case of `N[C@H]1C(O)O[C@H](CO)[C@@H](O)[C@@H]1O` (stereo not given in full), the outcome in experiment [17], in experiment [2], in [3], in [5], in experiment [6] and in experiment [13] was inactive. Moreover, the molecule was called inactive in experiment [14]. Moreover, the Potency entry in experiment [18], in [4], in experiment [15], in experiment [8], in [9] and in experiment [10] was “inactive” in each case. Also, the Potency result in [11] is “inactive”. The max activation in experiment [12] is 3.63%. Also, in [7], the Potency is 30.9 µM (active).
